In PubChem BioAssay AID504375 (National Center for Advancing Translational Sciences (NCATS), 2011):
The whole screen tested about 1,600 compounds, of which about 25 (2%) were called active. Roughly 7% stayed inconclusive and do not appear here. The entries come from a sample that favours actives as a whole. Unmarked numbers belong to inactive results. Calls follow the shape of the dose curve; as a rule, active = well fitted inhibition curve with a large enough effect; inconclusive = small, poorly fitted or top-dose-only effect, or effect the other way; inactive = no such curve, though single readings can be large or run the other way.

Each compound was assayed against Runt-related transcription factor 1 (Homo sapiens) + Core-binding factor subunit beta (Homo sapiens) (UniProt Q01196+Q13951) (assay: qHTS Assay for Compounds Blocking the Interaction Between CBF-beta and RUNX1 for the Treatment of Acute Myeloid Leukemia: Hit Validation with Orthogonal Assay). Conditions: CBFbeta-RUNX1 binding orthogonal assay, biochemical; series mostly up to 41 µM; activity change, negative = inhibition: at the top concentration.
Text: NIH Chemical Genomics Center [NCGC]
NIH Molecular Libraries Probe Production centers Network [MLPCN]
Assay Submitter (PI): Paul Liu
Core Binding Factor (CBF) abnormalities are associated with 20-25% of all acute myeloid leukemias (AML), of which 5-10% are further sub classified as acute myelomonocytic leukemia with eosinophilia, also known as M4Eo in the FAB classification scheme. This subtype of leukemia is usually associated with chromosome 16 inversion (p13:q22). Chromosome 16 inversion results in formation of the fusion oncogene CBFB-MYH11, which encodes the fusion protein CBF-beta-SMMHC.
It has been hypothesized that the interference of CBF-beta and RUNX1 binding could have therapeutic implications for patients with CBF mediated leukemias. We developed a CBF-beta and RUNX1 binding assay in AlphaScreenTM format and optimized it for high throughput screening to search for inhibitors. The goal of this project is to screen MLPCN's compound collection (MLSMR) for identifying the inhibitors of the interaction between CBF-beta and RUNX1 proteins as research probes. If these probes work well in the animal models, the ultimate goal of this project is to development a new drug treatment for this disease.
This assay can not be used to assess how apparent inhibitors interfere with protein binding, and whether inhibitors specifically bind to either protein. Disruption of this protein-protein interaction, through any mechanism, is the intended target activity.
The present data set was run to confirm the activity of hits from the primary screen using an orthogonal assay technology for measuring protein-protein interaction disruption.
A TR-FRET (time resolved fluorescence resonance energy transfer) assay was performed using the same assay buffer, protein concentrations and incubation times as described previously in the AlphaScreen assay, except that terbium (Tb+) labeled anti-his-antibody and XL665 linked streptavidin were used to capture the binding signal. The Tb+ labeled anti-his-antibody captures His(6)-CBF and XL665 linked streptavidin binds to biotin-RUNX1. The binding of RUNX1 to CBFbrings Tb+ and XL665 to proximity resulting in a TR-FRET signal. Briefly, in a white 384-well plate, 10 µl/well of mixture of biotin-RUNX1 and His(6)-CBFwere incubated with 10 µl/well buffer (positive control) or 10 µl/well compounds (negative control) for 20 min followed by an addition of 10 µl/well of Tb+ labeled anti-his(6)-antibody and XL665 linked streptavidin. After 90 min of incubation in the dark, the assay plate was measured in the Envision plate reader using TR-FRET detection mode. For the 1536-well plate format, 3 µl/well mixture of biotin-RUNX1 and His(6)-CBF (30 nM per protein) was incubated with 23 nl/well compound (dissolved in 100% DMSO) or the equivalent DMSO concentration (positive control) for 30 min followed by the addition of 1 µl/well of 0.44 ng Tb+ labeled anti-his(6)-antibody and 5 nM streptavodin-XL665. After 90 min of incubation, the assay plate was measured in the Envision plate reader.
The TR-FRET assay for detecting interaction between HIV-I Tat and […] was similarly performed with the recombinant full-length HIV-I Tat CLADE B and HIV-I Tat Biotin conjugated proteins supplied by Diatheva (Fano, Italy). Briefly, the His-CBF and Biotin-RUNX1 complex at a working concentration of 83.3 nM per protein were pre-incubated in assay buffer for 10 minutes on ice. Then HIV-I Tat or unlabeled CBF were added to reach final concentrations (Supplementary Figure 4b) and incubated for 5 minutes. Finally anti-His antibody and streptavidin-XL665 at a final concentration of 2.2 ng and 5 nM, respectively, were added to the plate, which was incubated for 1 hr prior to reading on the PerkinElmer Envision plate reader.
Keywords: MLSMR, MLPCN, NIH Roadmap, qHTS, NCGC, Core binding factor, CBF, CBF-beta, Acute myeloid leukemia
% is scaled to controls: 0 for no effect and ±100 for the full control effect; potency is read from the fitted curve at half-maximal effect.

Sequence of Runt-related transcription factor 1 (Homo sapiens) + Core-binding factor subunit beta (Homo sapiens) (Q01196 whole entry, looked up): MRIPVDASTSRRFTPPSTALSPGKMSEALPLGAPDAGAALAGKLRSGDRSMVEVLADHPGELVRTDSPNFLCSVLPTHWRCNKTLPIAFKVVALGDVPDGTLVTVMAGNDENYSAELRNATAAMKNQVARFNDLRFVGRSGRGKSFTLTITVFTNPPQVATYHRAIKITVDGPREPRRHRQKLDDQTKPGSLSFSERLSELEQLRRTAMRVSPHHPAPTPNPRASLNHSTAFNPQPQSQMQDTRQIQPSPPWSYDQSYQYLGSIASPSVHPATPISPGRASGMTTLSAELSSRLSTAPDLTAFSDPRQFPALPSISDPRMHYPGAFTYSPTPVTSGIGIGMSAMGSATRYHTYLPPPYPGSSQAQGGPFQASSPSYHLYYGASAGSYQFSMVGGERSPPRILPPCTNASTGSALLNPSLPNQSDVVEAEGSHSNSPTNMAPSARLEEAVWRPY
Sequence of Runt-related transcription factor 1 (Homo sapiens) + Core-binding factor subunit beta (Homo sapiens) (Q13951 whole entry, looked up): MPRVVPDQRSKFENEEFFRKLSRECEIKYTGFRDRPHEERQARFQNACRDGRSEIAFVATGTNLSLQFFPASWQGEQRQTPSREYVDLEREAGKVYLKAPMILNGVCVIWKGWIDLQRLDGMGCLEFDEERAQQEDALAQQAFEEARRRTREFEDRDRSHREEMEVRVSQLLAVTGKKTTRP

Structure (SMILES)	activity change, negative = inhibition	Potency
COc1ccc(NS(=O)(=O)c2ccc(Cl)s2)cn1	7.73%	–
CC(=O)COc1nc2c(c(-c3ccco3)c1C#N)CCc1ccccc1-2	8.75%	–
Cc1ccc(Cl)cc1NC(=S)NN	-11.4%	–
CC(=O)CCn1cc([N+](=O)[O-])nc1C	-5.17%	–
CN1c2ccccc2C(=O)/C(=C\Nc2ccc(F)cc2)S1(=O)=O	3.72%	–
COc1c(/C=N/NC(=O)c2ccncc2)c(CCN(C)C(C)=O)cc2c1OCO2	-7.29%	–
O=C(/C=C/c1cn(CC(O)CN2CCCCC2)c2ccccc12)c1ccccc1 (configuration not stated)	7.34%	–
O=[N+]([O-])c1cccnc1Oc1ccc(F)cc1	22.6%	–
O=C(O)CSCC(=O)N1CCCN(c2nc3ccc(Cl)cc3s2)CC1	-5.09%	–
O=C(OCC1OC(OC(=O)c2cc(O)c(O)c(OC(=O)c3cc(O)c(O)c(O)c3)c2)[C@@H](OC(=O)c2cc(O)c(O)c(OC(=O)c3cc(O)c(O)c(O)c3)c2)C(OC(=O)c2cc(O)c(O)c(OC(=O)c3cc(O)c(O)c(O)c3)c2)C1OC(=O)c1cc(O)c(O)c(OC(=O)c2cc(O)c(O)c(O)c2)c1)c1cc(O)c(O)c(OC(=O)c2cc(O)c(O)c(O)c2)c1 (some centres not stated)	–	10000 nM (active)
Cc1[nH]c(=O)[nH]c1C(=O)CCCCC(=O)OCC(=O)Nc1ccccn1	–	44.7 nM (active)
O=C1OCC2OC(O)C(O)C(O)C2OC(=O)c2cc(O)c(O)c(O)c2-c2c(O)c(O)c3oc(=O)c4c(c(O)c(O)c5oc(=O)c2c3c54)-c2c1cc(O)c(O)c2O (configuration not stated)	–	398 nM (active)
CC(C)(O)P(=O)(O)CCc1ccccc1	15.2%	–
O=C(O)c1ccccc1C(=O)Nc1ccc(-n2ccc(C(F)(F)F)n2)cc1	-6.89%	–
Cc1nnc(NC(=O)c2ccccc2NC(=O)c2ccccc2)s1	-23.7%	–
CC(=O)c1ccc(S(=O)(=O)N2Cc3ccccc3CC2C(=O)O)cc1 (configuration not stated)	-4.12%	–
Cc1nc([N+](=O)[O-])cn1C(C)C	-1.09%	–
CCSc1cc(Cl)nc(N)n1	17.2%	–
COc1ccccc1C1CCN(C(=O)c2ccco2)CC1	13.8%	–
CN(C(=O)C(Cl)Cl)C1CC2C=CC1C2 (configuration not stated)	8.58%	–
Cc1onc(-c2ccccc2)c1C(=O)NNC(=S)NC(=O)c1ccc2c(c1)OCO2	0.0734%	–
CC(C)NC(=O)NNC(=O)Cn1nnc(-c2cccc(Cl)c2Cl)n1	2.25%	–
Cc1ccccc1NC(=S)Nc1ccccn1	-11.9%	–
CC(=O)N1N=C2c3ccccc3CCC2C1c1cccs1 (configuration not stated)	7.29%	–
COc1ccc2[nH]c(C(=O)N3CCCN(Cc4ccc(F)cc4)CC3)cc2c1	13.2%	–
Cc1cc(-c2ccccc2C(=O)Nc2ccccc2O)on1	-2.53%	–

Structure (SMILES)	activity change, negative = inhibition	Potency
CC(C)(C)C(=O)Nc1ccccc1C(=O)NCc1cccnc1	7.35%	–
O=C(O)CC(CCc1ccccc1)OC1OC(CO)C(O)C(O)C1O (configuration not stated)	-29.1%	–
COc1ccccc1/C=C/C=NC1C(=O)N(c2ccccc2)[N+](C)=C1C (configuration not stated)	-5.85%	–
O=C1c2ccccc2C(=O)N1/N=C/c1ccc(O)c(O)c1O	–	2820 nM (active)
CCN(CC)c1ncc(C#N)c(N)n1	-7.89%	–
O=C(O[C@@H]1OC2COC(=O)c3cc(O)c(O)c(O)c3-c3c(cc(O)c(O)c3O)C(=O)O[C@@H]([C@H]1O)[C@@H]2O)c1cc(O)c(O)c(O)c1	–	891 nM (active)
CCC12CCCN3CCc4c(n(c5ccccc45)C(O)(C(=O)OC)C1)C32 (configuration not stated)	36%	–
O=C(O)/C=C/c1cn(-c2ccccc2)nc1-c1ccc(-c2ccc([N+](=O)[O-])cc2)o1	17.8%	–
Cc1ccc(Cl)cc1NC(=S)N(CCN(C)C)C(C)c1ccccn1 (configuration not stated)	–	1220 nM (active)
O=[N+]([O-])c1ccc(-c2cn3c(n2)CCC3)cc1	27.4%	–
O=C(Nc1ccc2ccccc2c1)c1ccc(Cl)cc1Cl	-9.19%	–
Brc1ccc(C2=Nn3c(Cn4nnc5ccccc54)nnc3SC2)cc1	-8.99%	–
CN(C)c1cccc(N(C)C)c1CNC(=O)C(C)(C)C	1.48%	–
Cc1cc(NC(=O)CSc2nc3ccccc3[nH]2)n(-c2ccccc2)n1	1.11%	–
CCOC(=O)c1cn2nc(Oc3ccc(C(=O)OC)cc3)ccc2n1	-15.3%	–
Cc1cccn(Cc2c(F)cccc2Cl)c1=O	-6.17%	–
CCCc1cc(=O)oc2c(CN(CC)CC)c(O)c(Cl)cc12	19.6%	–
NS(=O)(=O)c1ccc(N/N=C/c2ccc(C(=O)O)cc2)c([N+](=O)[O-])c1	94.8%	–
O=C(O)C[C@@H]1C(=O)O[C@@H]2C(COC(=O)c3cc(O)c(O)c(O)c3)O[C@@H](OC(=O)c3cc(O)c(O)c(O)c3)[C@@H](OC(=O)c3cc(O)c(O)c4c3[C@H]1[C@H](O)C(=O)O4)[C@H]2OC(=O)c1cc(O)c(O)c(O)c1 (some centres not stated)	–	89.1 nM (active)
CC(=O)N1CCCC1(C(=O)O)c1ccccc1 (configuration not stated)	3.9%	–
CCCCc1c(C)nc(N2CCCC2)[nH]c1=O	0.526%	–
COc1ccc(C(=O)Nc2cccnc2Sc2ccc(Cl)cc2)cc1	-4.01%	–
COC(=O)[C@@H](NC(=O)NC1CCCCC1C)C(C)C (some centres not stated)	4.32%	–
CCc1cccc(NC(=O)CCCCCC2NC(=O)NC2C)c1 (configuration not stated)	–	56.2 nM (active)
CCOc1nsc(OCC)n1	8.39%	–
NCCc1ccc(O)c(O)c1	-0.396% [at 82.4 µM]	–
